Holding throughout (experiment): DAPPL (digital affinity profiling via proximity ligation, sequencing); 10 mM Tris-HCl pH 7.5, 50 mM NaCl, 1 mM DTT, 4% glycerol, room temperature, 30 min; GST-TFs on glutathione beads, 16-mer random dsDNA library, 0.1% formaldehyde crosslink after washing; high values mean tight binding
Common to all, as to settings: protein: recombinant; tags: N-terminal GST; dsDNA, one strand shown

The target of one experiment is T1, ELK1 (Homo sapiens, UniProt P19419 1-428).
T1 sequence: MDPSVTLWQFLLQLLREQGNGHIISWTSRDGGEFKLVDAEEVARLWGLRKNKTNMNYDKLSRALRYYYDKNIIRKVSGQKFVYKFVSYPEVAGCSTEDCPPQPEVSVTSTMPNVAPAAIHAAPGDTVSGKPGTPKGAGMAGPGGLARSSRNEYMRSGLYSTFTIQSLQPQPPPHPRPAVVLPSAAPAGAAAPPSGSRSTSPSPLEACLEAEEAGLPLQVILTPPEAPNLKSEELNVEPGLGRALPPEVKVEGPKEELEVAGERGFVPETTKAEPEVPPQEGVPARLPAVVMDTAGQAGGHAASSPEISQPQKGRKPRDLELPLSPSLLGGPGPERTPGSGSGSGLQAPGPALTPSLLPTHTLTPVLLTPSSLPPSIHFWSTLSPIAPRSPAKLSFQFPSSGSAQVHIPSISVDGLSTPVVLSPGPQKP
The procedure, abridged:
(§1)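 Binding signal is defined as a hexamer's read frequency for one factor over its frequency for the tag-only sample. To obtain reads, GST-fused human transcription factors were expressed in yeast, captured on glutathione beads, barcoded with DNA and pooled with that sample. Pools met 200 nmole of a 16-mer random double-stranded DNA library in Tris/NaCl/DTT/glycerol buffer for 30 min at room temperature before washing, 0.1% formaldehyde crosslinking, proximity ligation (BsaI/T4 ligase, 1 h, 37 °C), PCR and Illumina NextSeq500 sequencing.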

Another experiment deals with T2, GABPA (Homo sapiens, UniProt Q06546 1-454).
T2 sequence: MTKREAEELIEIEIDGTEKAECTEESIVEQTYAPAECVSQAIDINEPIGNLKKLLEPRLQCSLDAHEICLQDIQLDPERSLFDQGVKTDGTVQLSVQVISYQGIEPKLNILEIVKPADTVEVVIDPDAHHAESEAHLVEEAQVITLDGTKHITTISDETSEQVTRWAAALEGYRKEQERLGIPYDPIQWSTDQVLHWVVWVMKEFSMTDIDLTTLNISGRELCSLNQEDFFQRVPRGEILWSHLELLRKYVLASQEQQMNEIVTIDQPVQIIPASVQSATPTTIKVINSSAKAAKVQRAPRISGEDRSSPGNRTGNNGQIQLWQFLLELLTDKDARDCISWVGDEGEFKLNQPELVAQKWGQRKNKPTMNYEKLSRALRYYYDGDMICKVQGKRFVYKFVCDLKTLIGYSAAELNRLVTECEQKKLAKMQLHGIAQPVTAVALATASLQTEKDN
The procedure, abridged: as §1

The next experiment addresses T3, ERG (Homo sapiens, UniProt P11308 1-479).
T3 sequence: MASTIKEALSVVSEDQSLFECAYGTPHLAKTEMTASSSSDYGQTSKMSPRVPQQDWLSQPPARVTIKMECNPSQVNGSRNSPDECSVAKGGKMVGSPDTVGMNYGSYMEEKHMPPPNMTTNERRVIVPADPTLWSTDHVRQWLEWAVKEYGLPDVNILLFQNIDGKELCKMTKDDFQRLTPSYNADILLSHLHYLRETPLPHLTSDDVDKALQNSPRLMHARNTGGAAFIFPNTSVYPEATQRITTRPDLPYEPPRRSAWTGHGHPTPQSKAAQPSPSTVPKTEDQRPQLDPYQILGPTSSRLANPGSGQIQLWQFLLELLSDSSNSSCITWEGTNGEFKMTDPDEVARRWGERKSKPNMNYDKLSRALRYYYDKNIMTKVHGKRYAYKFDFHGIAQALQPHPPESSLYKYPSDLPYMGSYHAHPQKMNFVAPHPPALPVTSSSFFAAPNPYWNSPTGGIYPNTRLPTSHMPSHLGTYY
The procedure, abridged:
as §1

In the next experiment the target is T4, EHF (Homo sapiens, UniProt Q9NZC4 1-300).
T4 sequence: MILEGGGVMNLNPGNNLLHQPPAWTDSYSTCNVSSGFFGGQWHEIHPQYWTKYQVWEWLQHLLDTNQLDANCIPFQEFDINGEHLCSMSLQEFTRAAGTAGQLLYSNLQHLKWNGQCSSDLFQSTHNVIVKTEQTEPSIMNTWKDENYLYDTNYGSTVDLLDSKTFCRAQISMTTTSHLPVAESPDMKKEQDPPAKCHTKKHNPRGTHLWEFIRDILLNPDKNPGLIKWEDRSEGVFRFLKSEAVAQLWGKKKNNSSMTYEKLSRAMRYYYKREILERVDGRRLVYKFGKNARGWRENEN
The procedure, abridged: as §1

For the next experiment, the target named is SPIB (Homo sapiens, UniProt Q01892 1-262). The procedure, abridged: as §1
Another experiment has as its target T5, ELK4 (Homo sapiens, UniProt P28324-2 1-405).
T5 sequence: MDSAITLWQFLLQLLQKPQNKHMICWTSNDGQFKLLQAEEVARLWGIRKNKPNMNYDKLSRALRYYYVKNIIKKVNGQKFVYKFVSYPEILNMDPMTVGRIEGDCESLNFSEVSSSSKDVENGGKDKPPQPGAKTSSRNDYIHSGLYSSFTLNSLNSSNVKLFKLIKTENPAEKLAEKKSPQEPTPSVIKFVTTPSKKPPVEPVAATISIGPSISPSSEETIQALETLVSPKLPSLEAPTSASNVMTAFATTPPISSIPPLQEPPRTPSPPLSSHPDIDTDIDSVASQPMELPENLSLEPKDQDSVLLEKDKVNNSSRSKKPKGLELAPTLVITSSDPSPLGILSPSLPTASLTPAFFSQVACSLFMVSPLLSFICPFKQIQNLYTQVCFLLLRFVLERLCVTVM
The procedure, abridged:
as §1

In a further experiment the target is T6, ETV2 (Homo sapiens, UniProt O00321 1-342).
T6 sequence: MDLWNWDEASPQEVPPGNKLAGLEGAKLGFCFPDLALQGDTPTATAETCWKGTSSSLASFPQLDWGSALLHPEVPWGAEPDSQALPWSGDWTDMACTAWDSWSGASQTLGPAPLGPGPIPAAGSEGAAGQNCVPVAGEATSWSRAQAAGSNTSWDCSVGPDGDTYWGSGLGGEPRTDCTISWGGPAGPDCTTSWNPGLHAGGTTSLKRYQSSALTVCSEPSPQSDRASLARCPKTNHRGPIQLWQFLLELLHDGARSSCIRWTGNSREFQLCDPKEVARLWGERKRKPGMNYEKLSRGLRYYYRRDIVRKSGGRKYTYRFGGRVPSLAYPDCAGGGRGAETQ
The procedure, abridged:
as §1

Another experiment addresses ETV1 (Homo sapiens, UniProt P50549 1-477). The procedure, abridged:
as §1

Another experiment has as its target T7, ERF (Homo sapiens, UniProt P50548 1-548).
T7 sequence: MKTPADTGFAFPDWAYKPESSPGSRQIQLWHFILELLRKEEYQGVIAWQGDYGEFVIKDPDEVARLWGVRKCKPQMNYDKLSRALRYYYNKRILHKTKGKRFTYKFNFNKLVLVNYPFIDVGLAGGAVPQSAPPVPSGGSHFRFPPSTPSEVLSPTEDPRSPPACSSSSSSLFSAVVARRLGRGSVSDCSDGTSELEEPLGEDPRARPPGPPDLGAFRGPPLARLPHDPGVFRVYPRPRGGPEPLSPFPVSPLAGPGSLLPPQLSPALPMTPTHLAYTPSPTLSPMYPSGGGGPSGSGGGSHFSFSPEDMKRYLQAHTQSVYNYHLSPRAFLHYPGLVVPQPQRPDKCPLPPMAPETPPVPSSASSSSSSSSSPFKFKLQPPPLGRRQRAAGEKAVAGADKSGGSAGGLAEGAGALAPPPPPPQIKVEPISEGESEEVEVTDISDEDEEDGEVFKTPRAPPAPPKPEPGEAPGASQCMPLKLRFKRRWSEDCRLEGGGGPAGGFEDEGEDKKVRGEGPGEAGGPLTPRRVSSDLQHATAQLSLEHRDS
The procedure, abridged:
as §1

In a further experiment the target is T8, ETV3L (Homo sapiens, UniProt Q6ZN32 1-361).
T8 sequence: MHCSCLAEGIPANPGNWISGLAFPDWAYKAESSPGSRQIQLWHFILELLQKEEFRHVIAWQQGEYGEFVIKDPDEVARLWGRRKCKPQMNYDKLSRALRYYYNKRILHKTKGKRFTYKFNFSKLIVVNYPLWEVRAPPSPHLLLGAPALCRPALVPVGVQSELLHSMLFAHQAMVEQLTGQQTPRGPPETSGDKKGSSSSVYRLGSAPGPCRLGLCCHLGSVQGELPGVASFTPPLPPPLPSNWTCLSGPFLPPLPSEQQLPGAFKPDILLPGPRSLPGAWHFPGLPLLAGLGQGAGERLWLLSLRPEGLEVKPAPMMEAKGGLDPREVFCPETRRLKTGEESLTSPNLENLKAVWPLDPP
The procedure, abridged: as §1

In another experiment the target is T9, ETV7 (Homo sapiens, UniProt Q9Y603 1-341).
T9 sequence: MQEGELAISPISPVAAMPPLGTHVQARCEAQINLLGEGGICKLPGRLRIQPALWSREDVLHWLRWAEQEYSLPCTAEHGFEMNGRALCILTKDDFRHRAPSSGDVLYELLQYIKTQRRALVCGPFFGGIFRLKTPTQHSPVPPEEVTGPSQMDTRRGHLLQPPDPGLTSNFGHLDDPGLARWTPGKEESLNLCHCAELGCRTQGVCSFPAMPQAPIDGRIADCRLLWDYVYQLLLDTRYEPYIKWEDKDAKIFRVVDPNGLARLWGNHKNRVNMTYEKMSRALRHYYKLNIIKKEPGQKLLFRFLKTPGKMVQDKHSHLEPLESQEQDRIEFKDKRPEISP
The procedure, abridged:
as §1

The target of the next experiment is T10, ELF5 (Homo sapiens, UniProt Q9UKW6-2 1-255).
T10 sequence: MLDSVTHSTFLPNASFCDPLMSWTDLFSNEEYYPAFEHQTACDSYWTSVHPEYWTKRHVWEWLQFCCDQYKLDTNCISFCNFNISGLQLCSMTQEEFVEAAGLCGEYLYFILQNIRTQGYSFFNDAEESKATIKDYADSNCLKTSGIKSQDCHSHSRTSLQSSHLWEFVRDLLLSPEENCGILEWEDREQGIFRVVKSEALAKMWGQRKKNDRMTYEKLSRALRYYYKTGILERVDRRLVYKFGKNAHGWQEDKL
The procedure, abridged: as §1

Another experiment deals with ELF4 (Homo sapiens, UniProt Q99607 1-663). The procedure, abridged: as §1
Chain of ELF4 (Q99607 whole entry): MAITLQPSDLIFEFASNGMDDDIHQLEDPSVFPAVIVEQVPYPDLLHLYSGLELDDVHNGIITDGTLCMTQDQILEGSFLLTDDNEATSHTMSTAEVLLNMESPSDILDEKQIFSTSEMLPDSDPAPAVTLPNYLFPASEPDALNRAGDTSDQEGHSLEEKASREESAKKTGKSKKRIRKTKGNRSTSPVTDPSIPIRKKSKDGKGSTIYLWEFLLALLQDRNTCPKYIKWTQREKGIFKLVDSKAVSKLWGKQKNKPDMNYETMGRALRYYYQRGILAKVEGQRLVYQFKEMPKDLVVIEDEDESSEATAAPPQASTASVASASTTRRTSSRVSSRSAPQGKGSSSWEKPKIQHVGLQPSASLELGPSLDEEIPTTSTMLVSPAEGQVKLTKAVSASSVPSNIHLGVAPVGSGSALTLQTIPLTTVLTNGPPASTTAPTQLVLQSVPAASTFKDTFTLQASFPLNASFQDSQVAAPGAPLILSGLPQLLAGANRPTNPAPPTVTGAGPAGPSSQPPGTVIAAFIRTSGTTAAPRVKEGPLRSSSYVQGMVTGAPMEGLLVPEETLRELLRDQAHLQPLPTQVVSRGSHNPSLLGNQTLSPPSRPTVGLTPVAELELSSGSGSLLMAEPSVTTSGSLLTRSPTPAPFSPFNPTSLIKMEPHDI

Chain of ETV1 (P50549 whole entry): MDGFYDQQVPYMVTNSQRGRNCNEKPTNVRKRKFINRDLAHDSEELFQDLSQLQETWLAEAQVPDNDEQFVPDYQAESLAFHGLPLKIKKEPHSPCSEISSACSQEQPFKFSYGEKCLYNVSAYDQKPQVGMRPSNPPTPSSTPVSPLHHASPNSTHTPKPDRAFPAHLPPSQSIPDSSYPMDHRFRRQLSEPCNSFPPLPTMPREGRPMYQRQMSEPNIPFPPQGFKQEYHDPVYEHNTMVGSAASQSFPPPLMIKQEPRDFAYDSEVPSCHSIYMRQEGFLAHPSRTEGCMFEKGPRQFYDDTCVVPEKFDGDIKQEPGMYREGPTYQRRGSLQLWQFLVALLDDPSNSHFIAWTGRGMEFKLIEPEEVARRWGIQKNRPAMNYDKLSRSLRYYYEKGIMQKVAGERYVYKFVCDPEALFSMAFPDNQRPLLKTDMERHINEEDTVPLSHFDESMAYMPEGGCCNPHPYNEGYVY
Chain of SPIB (Q01892 whole entry): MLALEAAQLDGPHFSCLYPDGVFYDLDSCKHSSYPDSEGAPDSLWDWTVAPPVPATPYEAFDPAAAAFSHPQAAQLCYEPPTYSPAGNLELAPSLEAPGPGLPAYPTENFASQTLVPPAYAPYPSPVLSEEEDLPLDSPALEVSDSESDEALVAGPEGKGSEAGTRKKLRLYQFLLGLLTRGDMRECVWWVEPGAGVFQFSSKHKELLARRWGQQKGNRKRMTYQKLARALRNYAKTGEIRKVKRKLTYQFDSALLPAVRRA

As for GATTGC, the binding signal with ELK1 was 1.06 fold enrichment (6-mer frequency, TF over GST control); in the experiment with GABPA it was 1.04 fold enrichment (6-mer frequency, TF over GST control); with ERG it was 1.01 fold enrichment (6-mer frequency, TF over GST control); with EHF, 1.02 fold enrichment (6-mer frequency, TF over GST control); with SPIB it was 1.05 fold enrichment (6-mer frequency, TF over GST control); with ELK4, 1.04 fold enrichment (6-mer frequency, TF over GST control). Moreover, the binding signal is 1.09 fold enrichment (6-mer frequency, TF over GST control) in the experiment with ETV2; 1.02 fold enrichment (6-mer frequency, TF over GST control) with ETV1; 1.02 fold enrichment (6-mer frequency, TF over GST control) in the experiment with ERF; 1.02 fold enrichment (6-mer frequency, TF over GST control) in the experiment with ETV3L; 1.03 fold enrichment (6-mer frequency, TF over GST control) in the experiment with ETV7; 1 fold enrichment (6-mer frequency, TF over GST control) with ELF5.
Turning to GAGCTC, the binding signal was 1.02 fold enrichment (6-mer frequency, TF over GST control) with ELF4; 1.04 fold enrichment (6-mer frequency, TF over GST control) with ELK4; 1.05 fold enrichment (6-mer frequency, TF over GST control) with ETV1.
With CCGCGG, the binding signal was 1.04 fold enrichment (6-mer frequency, TF over GST control) with SPIB and 1.01 fold enrichment (6-mer frequency, TF over GST control) with ELF4.
